# iPSC survival up: hiPSC single-cell survival enhancement; ATPlite luminescence; 100% = ROCK inhibitor wells, 0% = DMSO; survival enhancement, % at 20 µM; actives 0.044% (n = 360,000); AID 602274; in the data active means survival enhancement above about 18%;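 further: cells exposed to compounds for 16 hours before the ATP read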
# MIN6 prolif: induces beta-cell replication in MIN6 cells | AID 2380 | actives 0.29% (n = 330,000) | MIN6 cells proliferation, ATPlite luminescence, 48 h; cells starved in 0.2% serum; 100% = growth in 10% serum | proliferation, % at 10 µM;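 active means compounds whose signal lies at least 3.5 SD above the mean of all wells on their plate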;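 further: 0% = DMSO-treated cells in low-serum medium and 100% = 10% serum control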
# Myeloid diff MLP: promotes myeloid progenitor differentiation; actives 1% (n = 360,000); calls only at 10 µM; ER-HoxA9 myeloid progenitors, lysozyme-GFP differentiation, flow cytometry;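 active means normalized GFP-positive differentiation at or above the plate's own cutoff, the solvent-only control mean plus 3 SD; inconclusive means no clear call, values can overlap the other calls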;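 further: cells exposed to compound for four days before flow analysis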
# ABCB6 inh MLPCN: inhibitors of human ABC transporter ABCB6. K562-ABCB6 porphyrin accumulation, flow cytometry, 1 h; active compounds read low. fluorescence ratio to DMSO, % at 10 µM. actives 0.19% (n = 360,000);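 active means fluorescence ratio to DMSO below 75%, the collection mean minus 3 SD; inconclusive means too few cells collected in the well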;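 further: signal is porphyrin accumulated inside mitochondria; 100% equals median channel fluorescence of DMSO control wells; lower ratio means ABCB6 inhibition with less porphyrin fluorescence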
# Target sequence (Q9NP58 whole entry, looked up): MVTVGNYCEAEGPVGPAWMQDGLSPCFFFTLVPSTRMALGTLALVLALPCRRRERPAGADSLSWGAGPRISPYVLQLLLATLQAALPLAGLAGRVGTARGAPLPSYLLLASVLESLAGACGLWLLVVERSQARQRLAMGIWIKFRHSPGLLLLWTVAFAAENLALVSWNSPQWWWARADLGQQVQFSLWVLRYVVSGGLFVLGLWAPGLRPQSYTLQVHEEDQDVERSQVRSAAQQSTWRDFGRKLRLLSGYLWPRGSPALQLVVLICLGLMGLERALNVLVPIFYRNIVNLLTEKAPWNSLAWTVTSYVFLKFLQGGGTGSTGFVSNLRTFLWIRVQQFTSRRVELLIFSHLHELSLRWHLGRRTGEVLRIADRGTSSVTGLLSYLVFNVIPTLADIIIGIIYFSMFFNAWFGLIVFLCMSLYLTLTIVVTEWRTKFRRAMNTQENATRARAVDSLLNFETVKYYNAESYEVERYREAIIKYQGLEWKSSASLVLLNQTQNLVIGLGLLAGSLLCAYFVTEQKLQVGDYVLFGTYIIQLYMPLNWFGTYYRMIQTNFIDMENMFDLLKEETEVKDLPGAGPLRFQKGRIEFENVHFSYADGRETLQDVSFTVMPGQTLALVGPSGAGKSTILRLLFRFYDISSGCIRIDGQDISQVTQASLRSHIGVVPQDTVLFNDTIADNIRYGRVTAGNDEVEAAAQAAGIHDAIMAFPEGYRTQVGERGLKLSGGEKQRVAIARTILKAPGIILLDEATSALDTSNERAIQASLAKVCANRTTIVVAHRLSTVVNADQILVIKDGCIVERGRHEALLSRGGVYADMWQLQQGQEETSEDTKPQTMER
# H9c2 protect: protects H9c2 cardiomyocytes from peroxide injury. actives 0.63% (n = 360,000). protection from H2O2 cell death, % at 20 µM. H2O2 injury protection, ATPLite, 2 h;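 active means compounds giving at least 50% protection of heart cells from peroxide-induced death in the single-dose screen, raw or plate-pattern-corrected value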;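 further: 0% = DMSO wells with peroxide and 100% = DMSO wells without peroxide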
# Starred values were filed as active, the others as inactive; i = inactive; ? = inconclusive; nt = not tested or not shown; + = active, no number; ! = not active in a repeat. This is a sample that favours compounds with a hit; in the whole collection about 2.2% have one here.
SMILES,iPSC survival up,MIN6 prolif,Myeloid diff MLP,ABCB6 inh MLPCN,H9c2 protect
COCCN1Cc2cccc(C(=O)Nc3ccc(-c4nc5ccccc5[nH]4)cc3)c2C1=O,2,1,i,90,0
COc1cccc(CNC(=O)CCCn2ncn3c(cc4occc43)c2=O)c1,0,-1,+,98,8
c1ccc(OCCOCCN2CCN(C(c3ccccc3)c3ccccc3)CC2)cc1,0,0,i,88,1
COc1cccc2sc(NNC(=O)C3=COCCO3)nc12,0,-3,+,103,1
CN1CCN(c2nc(-c3cccnc3)nc3ccccc23)CC1,5,-2,i,95,1
COC(=O)[C@@]12C[C@@H](CC(=O)NCCCCc3ccccc3)C(=O)N(Cc3ccc4c(c3)OCO4)C1=CCC(C)(C)C2,nt,nt,+,nt,nt
Cn1c(=O)c2[nH]c(N/N=C(/C#N)C(N)=O)nc2n(C)c1=O,nt,-1,nt,nt,nt
CN1/C(=C/C(=O)CSc2ccccc2C(=O)O)C(C)(C)c2ccccc21,0,-6,+,339,-7
COc1ccc(S(=O)(=O)N(C)C[C@H]2Oc3ccc(NS(=O)(=O)c4ccccc4)cc3CC(=O)N([C@H](C)CO)C[C@@H]2C)cc1,-1,-2,i,99,13
CCCCn1c(/C=C/c2ccco2)nc2ccccc21,3,-6,i,98,-1
C#CCOCCOCCOCCNc1nc(N2CCN(C(=O)C([C@@H](C)O)n3cc([C@@H](N)CCCCN)nn3)CC2)nc(N2CCN(C(=O)[C@H](CCCCN)n3cc([C@@H](N)[C@H](C)CC)nn3)CC2)n1 (some centres undefined),-1,-3,i,103,1
COc1cc(C=NNC(=O)C(=O)Nc2cccc(Cl)c2)cc(OC)c1O,1,nt,+,201,43
O=C(Nc1ccc2c(c1)OCO2)C1CCN(c2ccc(S(=O)(=O)N3CCOCC3)cc2)CC1,-2,-3,i,104,0
O=C(NCc1ccccc1Br)c1cccc2c1C(=O)c1ccc(N3CCC(Cc4ccccc4)CC3)cc1S2(=O)=O,-1,-3,+,188,0
CC(=O)Nc1ccc(NC(=O)C2(C)Cc3c(-c4cccc(NC(C)=O)c4)ccnc3O2)cc1 (centres undefined),7,nt,i,100,26
NNC(=O)c1sc(-c2ccc(Cl)cc2)cc1N,2,-2,+,135,10
CSc1ccc(C=NNc2ccc(S(=O)(=O)Nc3ccccc3C(=O)O)cc2[N+](=O)[O-])cc1,-2,-6,+,100,2
C=CCC[C@H](Cc1ccc(F)cc1)C(=O)OC[C@@H](Cc1c[nH]c2ccccc12)NC(=O)[C@@H](CC=C)CC(=O)N[C@H](CO)Cc1ccccc1,-1,-5,i,96,8
CC1Cc2ccccc2C(=O)N1 (centres undefined),-1,-1,i,98,97*
O=S(=O)(Nc1nc2ccccc2nc1NCc1ccco1)c1ccccc1,10,0,+,98,16
CCN1C(=O)/C(=C/c2cccs2)N(C)C1=S,0,1,i,98,-4
CCc1ccc(OC2=NS(=O)(=O)c3ccccc32)cc1,0,nt,i,95,-5
O=C1NC2(CCCC2)C(=O)N1Cc1cc(=O)n2ccsc2n1,nt,1,nt,nt,nt
COc1cccc(Cn2nnc(C(=O)Nc3ccc(C)cc3)c2N)c1,-2,-3,i,97,-2
Fc1ccc(Oc2cnns2)cc1,0,0,i,106,-1
SMILES,iPSC survival up,MIN6 prolif,Myeloid diff MLP,ABCB6 inh MLPCN,H9c2 protect
O=C(/C=C/c1ccccc1)NC(=S)NNC(=O)c1cnccn1,0,-3,i,105,57*
Cc1sc2nc(SCC(=O)N(C)C)[nH]c(=O)c2c1C,2,-2,i,94,73*
CC(C)(C)C(=O)NC(=S)NNC(=O)c1ccncc1,0,-3,i,107,1
Cc1nc(SCC(=O)NCc2ccc(F)cc2)c2c(=O)n(C)c(=O)n(C)c2n1,2,1,i,99,53*
COc1ccc(S(=O)(=O)Cc2ccc(C(=O)NCc3cccs3)o2)cc1,0,-2,i,99,-4
C/C(=C(/CCO)SSCC1CCCO1)N(C=O)Cc1cnc(C)nc1N (centres undefined),4,-1,+,103,-6
COc1ccccc1CN(Cc1nc2ccccc2c(=O)[nH]1)S(=O)(=O)c1ccc2ccccc2c1,-3,-4,i,90,58*
COC(=O)c1ccc(CSc2nc3scc(-c4cccs4)c3c(=O)[nH]2)o1,0,-4,i,59*,-12
NNc1nc2c(-c3ccc(Cl)cc3)nnn2c2ccccc12,-1,-5,+,212,0
CCOCCn1ccc2c(OCC(=O)Nc3ccc(OC)cc3OC)cccc2c1=O,0,0,+,93,12
COc1ccccc1-n1cc(C(=O)NCC(=O)NCc2ccc(F)cc2)c2ccccc2c1=O,0,0,i,95,1
Cn1c(=O)[nH]c(=O)c2c1nc(Br)n2CC(O)COc1ccc(Cl)cc1 (centres undefined),-1,-2,i,90,92*
CCOC(=O)C1=C(COC(=O)c2cccc(Br)c2)NC(=O)NC1C (centres undefined),0,-3,i,94,-1
CC1=CC(C)(C)n2c(O)c(N=NC(N)=S)c3c(C)ccc1c32,3,0,+,94,5
COc1ccccc1C(=O)Nc1ccc(C(=O)N2CCCCC2)cc1,0,-1,i,94,4
CN(C)c1cc[n+](Cc2c(Cl)cccc2Cl)cc1,-2,-5,+,97,-13
O=c1[nH]n(CC2COC3(CCCCC3)O2)c(=O)c2ccccc12 (centres undefined),1,-1,i,94,52*
CCCCCCSc1cc(-c2nc3cc(C)ccn3c2NCCCC)ccc1OC,-4,-8,+!,106,-10
Cc1sc2nc(CN3CCCCC3)nc(Cl)c2c1C,-3,0,+,103,-16
Cc1ccc(NC(=S)NC2CCSc3ccccc32)cc1C (centres undefined),0,-7,i,97,-15
Oc1ccc(CNc2ccc(F)cc2)c2cccnc12,-3,-4,+,102,-8
CC1(C)S[C@@H]2[C@H](NC(=O)[C@H](N)c3ccc(O)cc3)C(=O)N2[C@H]1C(=O)O,-1,-3,i,98,3
Cn1c(=O)c2c(nc(CN3CCN(C(=O)c4ccco4)CC3)n2CCc2ccccc2)n(C)c1=O,18,-2,i,94,3
COc1ccc2nc(SCC(=O)Nc3cc(OC)c(OC)cc3C(=O)O)c(C)cc2c1,0,-2,i,92,7
COc1ccc(CNC(=O)c2cccc(N3CCCC3=O)c2)cc1,1,-1,i,103,-4

# Assay outcomes as filed in PubChem BioAssay.
